Source: the supplement of paper PMC12819154, “High-throughput peptide-centric local stability assay extends protein–ligand identification to membrane proteins, tissues and bacteria” (Nature Structural & Molecular Biology, 2025)

Chain of UniProt Q61694 (Q61694 whole entry): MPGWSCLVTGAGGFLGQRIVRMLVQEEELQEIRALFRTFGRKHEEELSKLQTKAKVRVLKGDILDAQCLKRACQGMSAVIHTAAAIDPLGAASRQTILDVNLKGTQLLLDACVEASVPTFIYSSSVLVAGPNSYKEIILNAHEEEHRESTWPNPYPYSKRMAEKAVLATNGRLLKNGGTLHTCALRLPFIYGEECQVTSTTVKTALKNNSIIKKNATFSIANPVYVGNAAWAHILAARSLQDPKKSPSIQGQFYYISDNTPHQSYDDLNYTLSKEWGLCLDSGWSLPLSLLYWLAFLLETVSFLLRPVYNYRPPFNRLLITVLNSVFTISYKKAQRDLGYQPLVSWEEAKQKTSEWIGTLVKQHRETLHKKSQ
Chain of UniProt Q99LC5 (Q99LC5 whole entry): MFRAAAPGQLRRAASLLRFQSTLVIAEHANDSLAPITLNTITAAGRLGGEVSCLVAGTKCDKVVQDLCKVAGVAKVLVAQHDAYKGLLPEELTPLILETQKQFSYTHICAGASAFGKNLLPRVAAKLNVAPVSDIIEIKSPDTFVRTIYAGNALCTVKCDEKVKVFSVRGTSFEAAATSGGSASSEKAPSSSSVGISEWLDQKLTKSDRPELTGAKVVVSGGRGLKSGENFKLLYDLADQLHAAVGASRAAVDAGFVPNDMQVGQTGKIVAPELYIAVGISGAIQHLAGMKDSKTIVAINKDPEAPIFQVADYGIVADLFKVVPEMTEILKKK
Chain of UniProt Q9QZS5 (Q9QZS5 whole entry): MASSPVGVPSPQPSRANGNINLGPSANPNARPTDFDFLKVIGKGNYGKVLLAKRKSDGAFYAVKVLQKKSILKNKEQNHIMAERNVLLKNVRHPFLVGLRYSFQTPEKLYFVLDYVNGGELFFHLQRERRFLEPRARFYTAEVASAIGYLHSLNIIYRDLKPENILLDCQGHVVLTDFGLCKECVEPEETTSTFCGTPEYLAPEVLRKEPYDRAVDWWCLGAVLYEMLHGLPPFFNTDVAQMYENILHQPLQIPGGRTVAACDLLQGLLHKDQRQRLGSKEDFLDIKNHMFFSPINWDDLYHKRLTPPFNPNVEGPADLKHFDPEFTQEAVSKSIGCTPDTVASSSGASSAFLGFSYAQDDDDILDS
Chain of UniProt Q7TSE6 (Q7TSE6 whole entry): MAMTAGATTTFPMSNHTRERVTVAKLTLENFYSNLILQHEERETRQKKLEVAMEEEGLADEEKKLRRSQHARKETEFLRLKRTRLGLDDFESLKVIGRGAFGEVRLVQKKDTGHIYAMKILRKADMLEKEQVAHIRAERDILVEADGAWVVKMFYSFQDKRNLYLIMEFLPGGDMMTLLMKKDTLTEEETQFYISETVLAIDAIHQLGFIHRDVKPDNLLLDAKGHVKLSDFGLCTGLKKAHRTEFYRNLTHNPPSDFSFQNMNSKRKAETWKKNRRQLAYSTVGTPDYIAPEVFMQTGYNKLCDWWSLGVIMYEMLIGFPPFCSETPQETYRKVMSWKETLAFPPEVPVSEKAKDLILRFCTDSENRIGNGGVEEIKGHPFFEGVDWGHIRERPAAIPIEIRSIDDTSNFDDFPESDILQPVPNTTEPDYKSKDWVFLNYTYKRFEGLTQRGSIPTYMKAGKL
Chain of UniProt Q05020 (Q05020 whole entry): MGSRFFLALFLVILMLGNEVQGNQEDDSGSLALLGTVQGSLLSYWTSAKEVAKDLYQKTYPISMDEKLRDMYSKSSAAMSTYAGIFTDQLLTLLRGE
Chain of UniProt Q8BHC4 (Q8BHC4 whole entry): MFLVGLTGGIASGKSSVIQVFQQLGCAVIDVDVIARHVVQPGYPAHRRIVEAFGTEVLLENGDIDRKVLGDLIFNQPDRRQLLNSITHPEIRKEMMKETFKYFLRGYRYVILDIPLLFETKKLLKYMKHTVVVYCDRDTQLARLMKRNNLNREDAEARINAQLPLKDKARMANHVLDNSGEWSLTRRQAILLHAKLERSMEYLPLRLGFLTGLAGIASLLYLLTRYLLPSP
Chain of UniProt Q9QXD1 (Q9QXD1 whole entry): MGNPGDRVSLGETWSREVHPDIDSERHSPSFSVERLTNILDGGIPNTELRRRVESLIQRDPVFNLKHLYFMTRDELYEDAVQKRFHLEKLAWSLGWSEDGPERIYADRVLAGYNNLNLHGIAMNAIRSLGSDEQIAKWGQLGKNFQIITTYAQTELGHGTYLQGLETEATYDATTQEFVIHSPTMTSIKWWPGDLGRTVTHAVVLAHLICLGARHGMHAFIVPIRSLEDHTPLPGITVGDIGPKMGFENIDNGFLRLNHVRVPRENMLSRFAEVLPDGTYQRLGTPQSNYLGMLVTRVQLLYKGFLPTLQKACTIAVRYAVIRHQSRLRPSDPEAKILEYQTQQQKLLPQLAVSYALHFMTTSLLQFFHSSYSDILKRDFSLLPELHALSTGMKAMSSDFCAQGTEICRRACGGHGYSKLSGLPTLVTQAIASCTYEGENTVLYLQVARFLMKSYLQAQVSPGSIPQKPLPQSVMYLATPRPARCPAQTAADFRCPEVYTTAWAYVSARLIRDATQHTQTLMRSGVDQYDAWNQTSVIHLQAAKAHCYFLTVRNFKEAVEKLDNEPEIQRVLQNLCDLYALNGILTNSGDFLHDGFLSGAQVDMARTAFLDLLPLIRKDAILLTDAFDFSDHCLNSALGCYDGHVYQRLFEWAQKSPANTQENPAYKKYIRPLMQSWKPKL
Chain of UniProt Q8C050 (Q8C050 whole entry): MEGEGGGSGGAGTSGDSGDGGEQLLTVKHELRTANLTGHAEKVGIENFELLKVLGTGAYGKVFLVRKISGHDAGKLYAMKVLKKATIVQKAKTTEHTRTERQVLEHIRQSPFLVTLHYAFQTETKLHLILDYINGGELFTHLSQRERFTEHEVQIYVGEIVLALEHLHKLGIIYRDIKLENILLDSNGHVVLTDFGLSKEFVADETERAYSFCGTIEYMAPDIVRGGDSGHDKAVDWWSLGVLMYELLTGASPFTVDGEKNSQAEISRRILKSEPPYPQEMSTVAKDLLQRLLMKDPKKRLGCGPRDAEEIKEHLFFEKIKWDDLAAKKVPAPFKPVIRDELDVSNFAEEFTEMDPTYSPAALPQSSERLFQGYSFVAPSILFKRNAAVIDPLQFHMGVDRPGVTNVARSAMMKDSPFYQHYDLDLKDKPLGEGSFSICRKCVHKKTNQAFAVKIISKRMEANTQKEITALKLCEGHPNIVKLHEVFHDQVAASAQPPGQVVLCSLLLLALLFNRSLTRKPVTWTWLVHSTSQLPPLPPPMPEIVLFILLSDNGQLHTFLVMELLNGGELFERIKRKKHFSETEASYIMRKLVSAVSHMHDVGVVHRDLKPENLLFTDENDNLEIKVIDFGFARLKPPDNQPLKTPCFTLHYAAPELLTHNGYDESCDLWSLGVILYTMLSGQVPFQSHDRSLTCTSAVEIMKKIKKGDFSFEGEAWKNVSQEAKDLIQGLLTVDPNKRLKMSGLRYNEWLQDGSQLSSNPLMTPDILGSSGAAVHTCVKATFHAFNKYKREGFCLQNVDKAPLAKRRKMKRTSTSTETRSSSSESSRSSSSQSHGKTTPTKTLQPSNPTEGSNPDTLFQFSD
Chain of UniProt Q60648 (Q60648 whole entry): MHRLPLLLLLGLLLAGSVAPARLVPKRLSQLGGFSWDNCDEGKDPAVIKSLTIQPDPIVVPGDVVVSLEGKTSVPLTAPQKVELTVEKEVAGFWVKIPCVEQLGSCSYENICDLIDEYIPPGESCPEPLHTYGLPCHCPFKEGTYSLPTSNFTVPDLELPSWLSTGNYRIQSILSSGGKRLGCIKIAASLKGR
Chain of UniProt O35495 (O35495 whole entry): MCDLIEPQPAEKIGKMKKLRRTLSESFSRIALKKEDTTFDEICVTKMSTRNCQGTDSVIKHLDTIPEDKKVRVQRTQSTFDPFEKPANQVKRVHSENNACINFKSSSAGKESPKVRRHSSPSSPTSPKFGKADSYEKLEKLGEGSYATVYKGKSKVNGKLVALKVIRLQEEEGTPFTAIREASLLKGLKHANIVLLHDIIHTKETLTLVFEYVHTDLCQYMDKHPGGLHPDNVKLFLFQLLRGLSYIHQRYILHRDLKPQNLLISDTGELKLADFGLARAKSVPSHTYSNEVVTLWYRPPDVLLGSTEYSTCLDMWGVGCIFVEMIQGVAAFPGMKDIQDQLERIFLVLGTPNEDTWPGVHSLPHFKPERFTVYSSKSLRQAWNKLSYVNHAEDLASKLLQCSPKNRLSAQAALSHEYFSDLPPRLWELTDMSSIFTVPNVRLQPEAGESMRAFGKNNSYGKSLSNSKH
Chain of UniProt O35469 (O35469 whole entry): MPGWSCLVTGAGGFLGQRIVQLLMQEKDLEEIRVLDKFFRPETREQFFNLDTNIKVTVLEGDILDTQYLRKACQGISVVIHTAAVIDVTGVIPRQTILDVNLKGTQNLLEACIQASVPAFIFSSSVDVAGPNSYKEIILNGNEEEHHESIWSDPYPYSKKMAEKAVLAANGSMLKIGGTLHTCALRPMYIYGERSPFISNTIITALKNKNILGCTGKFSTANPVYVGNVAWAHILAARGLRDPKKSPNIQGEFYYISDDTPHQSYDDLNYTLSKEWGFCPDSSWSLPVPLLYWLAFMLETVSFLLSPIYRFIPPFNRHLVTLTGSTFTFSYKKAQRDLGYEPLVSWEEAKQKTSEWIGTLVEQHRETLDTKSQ
Chain of UniProt P31532 (P31532 whole entry): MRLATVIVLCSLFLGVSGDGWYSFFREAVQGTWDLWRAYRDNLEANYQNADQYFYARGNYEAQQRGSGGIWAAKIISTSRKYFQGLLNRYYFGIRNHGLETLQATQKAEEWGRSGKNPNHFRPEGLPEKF
Chain of UniProt Q8BZ09 (Q8BZ09 whole entry): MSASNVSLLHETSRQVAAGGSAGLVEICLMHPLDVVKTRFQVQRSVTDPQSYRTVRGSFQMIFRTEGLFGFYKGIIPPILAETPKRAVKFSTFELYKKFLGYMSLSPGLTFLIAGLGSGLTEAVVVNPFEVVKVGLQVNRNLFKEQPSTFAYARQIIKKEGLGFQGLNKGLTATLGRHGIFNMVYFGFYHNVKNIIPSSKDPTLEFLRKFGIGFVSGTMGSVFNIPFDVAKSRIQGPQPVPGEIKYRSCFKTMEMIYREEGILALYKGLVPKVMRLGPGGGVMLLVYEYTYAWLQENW

The targets below were run with CN[C@@H]1C[C@H]2O[C@@](C)([C@@H]1OC)n1c3ccccc3c3c4c(c5c6ccccc6n2c5c31)C(=O)NC4 [staurosporine] (assay: log2 fold change of tryptic peptide abundance, ligand vs vehicle (limited proteolysis) (log2 ratio); higher = more trypsin-susceptible (destabilized)). Conditions: ligand concentration: 20 uM; sample: mouse liver crude lysate; replicate design: treated separately.
Target “UniProt Q9DC61 (peptide sequence: QVLATHSR, peptide start residue: 451)” has a log2 fold change of -1.12.
With “UniProt Q8JZY4 (peptide sequence: YLYLCVFHK, peptide start residue: 178)” the log2 fold change was 0.47.
In the case of “UniProt Q8BHC4 (peptide sequence: HVVQPGYPAHR, peptide start residue: 37)”, the log2 fold change is reported as 0.384.
“UniProt Q7TSE6 (peptide sequence: LSDFGLCTGLKK, peptide start residue: 228)” showed a log2 fold change of -2.66.
Target “UniProt O54909 (peptide sequence: YLASYLKR, peptide start residue: 242)” has a log2 fold change of -1.31.
For “UniProt Q03147 (peptide sequence: DKNTNQIVAIKK, peptide start residue: 31)”, the log2 fold change was -2.43.
“UniProt Q9D2C7 (peptide sequence: MNIFDRK, peptide start residue: 1)” gave a log2 fold change of 0.348.
Target “UniProt P52332 (peptide sequence: NVLVESEHQVK, peptide start residue: 1007)” has a log2 fold change of -2.98.
Work on “UniProt P24788 (peptide sequence: YLPALQGCR, peptide start residue: 414)” yielded a log2 fold change of -0.33.
Work on “UniProt Q9JHU4 (peptide sequence: SNLPDNLK, peptide start residue: 2024)” yielded a log2 fold change of 0.261.
For “UniProt Q8R4K2 (peptide sequence: GCVNNTIVAVK, peptide start residue: 203)”, the log2 fold change was -2.95.
“UniProt Q9QZS5 (peptide sequence: TVAACDLLQGLLHKDQR, peptide start residue: 258)” gave a log2 fold change of -2.7.
Target “UniProt P31532 (peptide sequence: KYFQGLLNR, peptide start residue: 81)” has a log2 fold change of 0.505.
In the case of “UniProt Q91WL5 (peptide sequence: GLLMLDGQTWFQHR, peptide start residue: 128)”, the log2 fold change is reported as 0.409.
For “UniProt Q8VDP6 (peptide sequence: MIDLSGNPVLR, peptide start residue: 122)”, the log2 fold change was 0.341.
“UniProt Q80ZW0 (peptide sequence: YSLLAEIGR, peptide start residue: 207)” showed a log2 fold change of -0.855.
Target “UniProt P31750 (peptide sequence: HPFLTALK, peptide start residue: 209)” has a log2 fold change of -1.6.
Work on “UniProt P43142 (peptide sequence: YLPKEQAR, peptide start residue: 334)” yielded a log2 fold change of -0.325.
“UniProt Q8C878 (peptide sequence: LPEHCIEYVR, peptide start residue: 245)” showed a log2 fold change of 0.505.
“UniProt Q9QVP9 (peptide sequence: CWDYDPSDRPR, peptide start residue: 661)” showed a log2 fold change of -1.22.
In the case of “UniProt Q99LC5 (peptide sequence: TIYAGNALCTVK, peptide start residue: 147)”, the log2 fold change is reported as 0.35.
“UniProt Q60648 (peptide sequence: IQSILSSGGK, peptide start residue: 170)” was tested, and the log2 fold change was -0.484.
Work on “UniProt Q8BH59 (peptide sequence: LQVAGEITTGPR, peptide start residue: 457)” yielded a log2 fold change of 0.568.
Work on “UniProt Q9WTU6 (peptide sequence: MLVIDPDKR, peptide start residue: 301)” yielded a log2 fold change of -1.15.
For “UniProt Q05020 (peptide sequence: TYPISMDEK, peptide start residue: 59)”, the log2 fold change was 0.537.
Target “UniProt Q8C050 (peptide sequence: VLGTGAYGK, peptide start residue: 53)” has a log2 fold change of -1.37.
In the case of “UniProt Q8BZ09 (peptide sequence: IQGPQPVPGEIK, peptide start residue: 234)”, the log2 fold change is reported as 0.534.
“UniProt O35469 (peptide sequence: QTILDVNLK, peptide start residue: 95)” was tested, and the log2 fold change was -0.227.
“UniProt Q922S4 (peptide sequence: AMGNRPMEMMDR, peptide start residue: 838)” was tested, and the log2 fold change was 0.447.
“UniProt O35495 (peptide sequence: LADFGLAR, peptide start residue: 853)” gave a log2 fold change of -1.69.
“UniProt Q9QXD1 (peptide sequence: LFEWAQK, peptide start residue: 649)” was tested, and the log2 fold change was -0.551.
With “UniProt Q61694 (peptide sequence: EIILNAHEEEHR, peptide start residue: 136)” the log2 fold change was -0.448.
Target “UniProt O88643 (peptide sequence: LTDFGFCAQITPEQSKR, peptide start residue: 384)” has a log2 fold change of -2.39.
Target “UniProt P70424 (peptide sequence: VLGSGAFGTVYK, peptide start residue: 719)” has a log2 fold change of -1.19.
For “UniProt Q62073 (peptide sequence: VNHPNIVK, peptide start residue: 84)”, the log2 fold change was -1.73.
